Assay results taken from PubChem BioAssay (NCI).
Values joined by “and” are separate entries in the source; they are usually repeats but may differ in a detail not shown here. Identical values can stand only once. About 83,000 compounds went through this panel and 20% of them were active in at least one assay; those are over-represented in the sample as a whole.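 48-hour exposure, single concentration, 96-well plates; percent growth endpoint where 0 means no net growth. Active: below 10.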 Active and inactive are the calls of the source.

What was measured:
Assay in all cases: NCI-60 one-dose screen, 48 h (100 = growth as untreated, 0 = no growth, -100 = all killed)
[1] = tested on: SK-MEL-2 melanoma; conditions: 10 µM unless noted
[2] = tested on: EKVX NSCLC
[3] = tested on: SN12C renal
[4] = tested on: TK-10 renal; conditions: 10 µM unless noted
[5] = tested on: ACHN renal
[6] = tested on: CAKI-1 renal
[7] = tested on: CCRF-CEM leukemia
[8] = tested on: MOLT-4 leukemia
[9] = tested on: SR leukemia
[10] = tested on: RPMI-8226 leukemia
[11] = tested on: OVCAR-8 ovarian
[12] = tested on: OVCAR-5 ovarian
[13] = tested on: OVCAR-4 ovarian
[14] = tested on: SK-OV-3 ovarian
[15] = tested on: OVCAR-3 ovarian
[16] = tested on: HS 578T breast
[17] = tested on: NCI/ADR-RES ovarian; conditions: 10 µM unless noted
[18] = tested on: UO-31 renal
[19] = tested on: A498 renal; conditions: 10 µM unless noted
[20] = tested on: IGROV1 ovarian; conditions: 10 µM unless noted

Measured: growth

Oc1ccc(/C=C/c2ccccc2)cc1
inactive: [1] 98.4% and 98.8% | [2]; 10 µM unless noted 76.9% and 108% | [3]; 10 µM unless noted 74.5% and 72.4% | [4] 92.9% and 65.1% | [5]; 10 µM unless noted 17.3% and 16.2% | [7]; 10 µM unless noted 33.5% and 33.3% | [8]; 10 µM unless noted 61.6% and 47.5% | [9]; 10 µM unless noted 48.6% and 69.6% | [10]; 10 µM unless noted 61.3% and 81.8% | [11]; 10 µM unless noted 66.2% and 50.5% | [12]; 10 µM unless noted 97.5% and 140% | [13]; 10 µM unless noted 61.5% | [14]; 10 µM unless noted 94.8% and 99.4% | [15]; 10 µM unless noted 79.1% and 76.5% | [16]; 10 µM unless noted 86.7% | [17] 43.5% and 41.6%
active: [6]; 10 µM unless noted 6.76%

CN(C)c1ccc(C(=C2C=CC(=[N+](C)C)C=C2)c2ccccc2Cl)cc1
active: [3]; 10 µM unless noted -42% and -50.3% | [18]; 10 µM unless noted -28.9% and -12.3% | [4] -30.6% and -72.4% | [5]; 10 µM unless noted 1.56% and -64% | [6]; 10 µM unless noted -16.7% | [19] -64% and -87.1% | [7]; 10 µM unless noted -35.3% and 5.73% | [8]; 10 µM unless noted -26.3% and 5.09% | [9]; 10 µM unless noted -38.3% | [10]; 10 µM unless noted -22.6% | [11]; 10 µM unless noted -77.5% and -77.8% | [12]; 10 µM unless noted -27.8% and -93.8% | [13]; 10 µM unless noted 4.46% and -27% | [14]; 10 µM unless noted -38.7% and -32.4% | [20] -81.1% and -67.1% | [15]; 10 µM unless noted -88.9% and -91.4% | [16]; 10 µM unless noted -37.3% and -21.2%
15.9% (inactive) and -34.1% (active): [2]; 10 µM unless noted
23.2% (inactive) and 9.87% (active): [17]

CCOC(=O)C(CNc1ccccc1)C(=O)OCC
inactive: [1] 109% | [3]; 10 µM unless noted 105% | [18]; 10 µM unless noted 84.7% | [4] 106% | [5]; 10 µM unless noted 102% | [6]; 10 µM unless noted 94.9% | [19] 98.5% | [8]; 10 µM unless noted 98.5% | [9]; 10 µM unless noted 97% | [10]; 10 µM unless noted 95.1% | [11]; 10 µM unless noted 98.2% | [12]; 10 µM unless noted 102% | [13]; 10 µM unless noted 107% | [14]; 10 µM unless noted 98.9% | [20] 101% | [15]; 10 µM unless noted 105% | [16]; 10 µM unless noted 109% | [17] 103%

CCN(CC)CCC(CNc1c2ccc([N+](=O)[O-])cc2nc2cc(OC)c(OC)cc12)c1ccccc1 (centres undefined)
30.5% (inactive) and -58.4% (active): [17]
active: [2]; 10 µM unless noted -23.6% and -87.3% | [3]; 10 µM unless noted -27.1% and -91.6% | [18]; 10 µM unless noted -73.9% and -99.4% | [4] -4.61% and -89.9% | [5]; 10 µM unless noted -58.9% and -76.9% | [6]; 10 µM unless noted 8.78% and -76.1% | [19] -16.9% | [7]; 10 µM unless noted 1.82% and -50.9% | [8]; 10 µM unless noted 5.7% | [9]; 10 µM unless noted -14.8% | [10]; 10 µM unless noted -5.85% and -73% | [11]; 10 µM unless noted 6.28% and -80.7% | [12]; 10 µM unless noted -13.3% and -83.9% | [13]; 10 µM unless noted -53.2% and -94.6% | [20] -49.8% and -64% | [15]; 10 µM unless noted -38% and -100%
inactive: [16]; 10 µM unless noted 44.4%
27.3% (inactive) and -64.1% (active): [14]; 10 µM unless noted

N#C/C(=C/c1c(O)ccc2ccccc12)C(N)=O
inactive: [1] 87.6% | [3]; 10 µM unless noted 108% | [18]; 10 µM unless noted 54% | [4] 114% | [5]; 10 µM unless noted 92.4% | [6]; 10 µM unless noted 84% | [8]; 10 µM unless noted 92.4% | [10]; 10 µM unless noted 88.2% | [11]; 10 µM unless noted 105% | [13]; 10 µM unless noted 92% | [14]; 10 µM unless noted 92.6% | [20] 93.4% | [15]; 10 µM unless noted 90.1% | [16]; 10 µM unless noted 113% | [17] 94.6%

O=C1c2c(O)cc(O)cc2OC(c2ccc(O)c(O)c2)C1O (centres undefined)
inactive: [1] 105% | [2]; 10 µM unless noted 119% | [3]; 10 µM unless noted 104% | [4] 104% | [5]; 10 µM unless noted 105% | [6]; 10 µM unless noted 118% | [7]; 10 µM unless noted 97.7% | [8]; 10 µM unless noted 107% | [9]; 10 µM unless noted 101% | [10]; 10 µM unless noted 99.5% | [11]; 10 µM unless noted 99.1% | [12]; 10 µM unless noted 104% | [13]; 10 µM unless noted 113% | [14]; 10 µM unless noted 109% | [20] 126% | [15]; 10 µM unless noted 123%

C=C1C(=O)O[C@H]2[C@H]1CC/C(COC(=O)NC1CCC(O)CC1)=C\CC[C@@]1(C)O[C@@H]21 (some centres undefined)
inactive: [1] 91.2% and 86.1% | [2]; 10 µM unless noted 72.8% and 67.5% | [18]; 10 µM unless noted 78.9% and 70.1% | [4] 75.2% and 71.5% | [5]; 10 µM unless noted 54.3% and 45% | [6]; 10 µM unless noted 70.3% and 64% | [19] 105% and 101% | [7]; 10 µM unless noted 16.1% and 12.7% | [8]; 10 µM unless noted 69.5% and 63.2% | [9]; 10 µM unless noted 27.3% and 23.4% | [10]; 10 µM unless noted 61.4% and 54.9% | [11]; 10 µM unless noted 77.1% and 79.6% | [12]; 10 µM unless noted 83.9% and 83.6% | [13]; 10 µM unless noted 77.8% and 76% | [14]; 10 µM unless noted 103% and 104% | [20] 97.4% and 78.2% | [15]; 10 µM unless noted 44.5% and 46.5% | [16]; 10 µM unless noted 92% and 87.6% | [17] 99.8% and 100%

NC(=O)c1ccccc1OCC(O)CO (centres undefined)
inactive: [1] 103% | [3]; 10 µM unless noted 101% | [18]; 10 µM unless noted 99.7% | [4] 110% | [5]; 10 µM unless noted 103% | [6]; 10 µM unless noted 97.5% | [7]; 10 µM unless noted 93.6% | [8]; 10 µM unless noted 108% | [9]; 10 µM unless noted 94.9% | [10]; 10 µM unless noted 99% | [11]; 10 µM unless noted 104% | [12]; 10 µM unless noted 99.5% | [13]; 10 µM unless noted 103% | [14]; 10 µM unless noted 109% | [15]; 10 µM unless noted 106% | [16]; 10 µM unless noted 117% | [17] 119%

CC(C)CNC(=O)c1ccccc1C(=O)NC1(C(=O)NCC(C)C)CCCC1
inactive: [2]; 10 µM unless noted 96.7% and 109% | [3]; 10 µM unless noted 99.8% and 107% | [18]; 10 µM unless noted 83.5% and 86.1% | [4] 111% and 114% | [5]; 10 µM unless noted 102% and 104% | [6]; 10 µM unless noted 90.6% and 98% | [19] 84.2% and 123% | [7]; 10 µM unless noted 88.4% and 104% | [8]; 10 µM unless noted 102% and 88.6% | [9]; 10 µM unless noted 110% and 90.5% | [10]; 10 µM unless noted 105% | [11]; 10 µM unless noted 101% and 104% | [12]; 10 µM unless noted 98.6% and 98.3% | [13]; 10 µM unless noted 107% and 111% | [14]; 10 µM unless noted 107% and 99.5% | [20] 111% and 102% | [15]; 10 µM unless noted 116% and 109% | [16]; 10 µM unless noted 110% and 105% | [17] 106% and 105%

CC1(C)OB(c2ccc(Cn3cc(F)c(=O)[nH]c3=O)cc2)OC1(C)C
active: [15]; 50 µM 4.62%
inactive: [2]; 10 µM 106% | [2]; 50 µM 72.1% | [3]; 10 µM 102% | [3]; 50 µM 80.8% | [18]; 10 µM 87.3% | [18]; 50 µM 72.8% | [5]; 10 µM 103% | [5]; 50 µM 92.1% | [6]; 10 µM 85.7% | [6]; 50 µM 75.1% | [19] 25.6% [50 µM] | [7]; 10 µM 112% | [7]; 50 µM 37.7% | [8]; 10 µM 99.3% | [8]; 50 µM 54.7% | [9]; 10 µM 106% | [9]; 50 µM 39.5% | [10]; 10 µM 107% | [10]; 50 µM 68.1% | [11]; 10 µM 106% | [11]; 50 µM 75.1% | [12]; 10 µM 97.5% | [12]; 50 µM 70.4% | [13]; 10 µM 111% | [13]; 50 µM 69.9% | [14]; 10 µM 114% | [14]; 50 µM 69% | [15]; 10 µM 104% | [16]; 10 µM 100%
